From PubChem BioAssay AID1159580 (chemical genetic matrix, 2015)
In all, about 5,500 compounds went through this assay and about 2,000 (36%) were called active. Not shown: some 18% with an inconclusive outcome. Cut-off read from the data, not from the text of the source: active = normalized growth mostly below about 0.91 (no sharp cut-off); inconclusive = no clear call, values can overlap the other calls; inactive = mostly above about 0.92. This is one part of the list.

Assay: chemical genetic growth profiling, strain panel (AID 1159580);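 note: tested at 20 µM; growth read once vehicle control cultures reached saturation at 30 °C; 1 = growth at the plate median or of vehicle wells; lower values mean less growth of the strain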
Conditions: S. cerevisiae deletion strains, growth OD
[1] = locus YAR019C, strain CDC15, hits give low values
[2] = locus YBL105C, strain PKC1, hits give low values
[3] = locus YBR135W, strain CKS1, hits give low values
[4] = locus YBR136W, strain MEC1, hits give low values
[5] = locus YBR160W, strain CDC28, hits give low values
[6] = locus YDL017W, strain CDC7, hits give low values
[7] = locus YDL028C, strain MPS1, hits give low values
[8] = locus YDL101C, strain DUN1, hits give low values
[9] = locus YDL108W, strain KIN28, hits give low values
[10] = locus YDL132W, strain cdc53, hits give low values
[11] = locus YDL214C, strain PRR2, hits give low values
[12] = locus YDR052C, strain DBF4, hits give low values
[13] = locus YDR054C, strain cdc34, hits give low values
[14] = locus YDR226W, strain ADK1, hits give low values
[15] = locus YDR477W, strain SNF1, hits give low values
[16] = locus YER123W, strain YCK3, hits give low values
[17] = locus YER133W, strain GLC7, hits give low values
[18] = locus YFL009W, strain cdc4, hits give low values
[19] = locus YFL029C, strain CAK1, hits give low values
[20] = locus YFR003C, strain YPI1, hits give low values
[21] = locus YFR019W, strain FAB1, hits give low values
[22] = locus YFR028C, strain CDC14, hits give low values
[23] = locus YGR040W, strain KSS1, hits give low values
[24] = locus YGR052W, strain FMP48, hits give low values
[25] = locus YGR092W, strain DBF2, hits give low values
[26] = locus YHR030C, strain SLT2, hits give low values
[27] = locus YHR079C, strain IRE1, hits give low values
[28] = locus YHR082C, strain KSP1, hits give low values
[29] = locus YHR205W, strain SCH9, hits give low values
[30] = locus YIL147C, strain SLN1, hits give low values
[31] = locus YJL095W, strain BCK1, hits give low values
[32] = locus YJL128C, strain PBS2, hits give low values
[33] = locus YJL157C, strain FAR1, hits give low values
[34] = locus YJR016C, strain ILV3, hits give low values
[35] = locus YJR066W, strain TOR1 (second series), hits give low values
[36] = locus YJR066W, strain TOR1, hits give low values
[37] = locus YKL048C, strain ELM1, hits give low values
[38] = locus YKL067W, strain YNK1, hits give low values
[39] = locus YKL101W, strain HSL1, hits give low values
[40] = locus YKL193C, strain SDS22, hits give low values
[41] = locus YKL203C, strain TOR2, hits give low values
[42] = locus YLR113W, strain HOG1, hits give low values
[43] = locus YLR133W, strain CKI1, hits give low values
[44] = locus YLR403W, strain SFP1, hits give low values
[45] = locus YML070W, strain DAK1, hits give low values
[46] = locus YMR001C, strain CDC5, hits give low values
[47] = locus YMR205C, strain PFK2 (second series), hits give low values
[48] = locus YMR277W, strain FCP1, hits give low values
[49] = locus YNL006W, strain LST8, hits give low values
[50] = locus YNL020C, strain ARK1, hits give low values
[51] = locus YNL161W, strain CBK1, hits give low values
[52] = locus YNL183C, strain NPR1, hits give low values
[53] = locus YNL207W, strain RIO2, hits give low values
[54] = locus YNL222W, strain SSU72, hits give low values
[55] = locus YNL307C, strain MCK1 (second series), hits give low values
[56] = locus YOL078W, strain AVO1, hits give low values
[57] = locus YOL136C, strain PFK27, hits give low values
[58] = locus YOR061W, strain CKA2, hits give low values
[59] = locus YOR119C, strain RIO1, hits give low values
[60] = locus YOR231W, strain MKK1, hits give low values
[61] = locus YOR329C, strain SCD5, hits give low values
[62] = locus YPL031C, strain PHO85, hits give low values
[63] = locus YPL153C, strain RAD53, hits give low values
[64] = locus YPL204W, strain HRR25, hits give low values
[65] = locus YPL209C, strain IPL1, hits give low values
[66] = locus YPL256C, strain CLN2, hits give low values
[67] = locus YPR025C, strain CCL1, hits give low values
[68] = locus YPR106W, strain ISR1, hits give low values
[69] = locus YPR111W, strain DBF20, hits give low values
[70] = strain NNK1, hits give low values
[71] = strain TSCII, hits give low values

Measured: normalized growth

O=C1Nc2ccccc2/C1=C\c1c(Cl)cccc1Cl
active: [42] 0.845
inactive: [1] 0.966 | [2] 0.963 | [3] 0.973 | [4] 0.974 | [5] 0.972 | [6] 0.969 | [7] 0.975 | [8] 0.964 | [9] 0.974 | [10] 0.965 | [11] 0.951 | [12] 0.975 | [13] 0.958 | [14] 0.963 | [15] 0.939 | [16] 0.945 | [17] 0.945 | [18] 0.96 | [19] 0.961 | [20] 0.969 | [21] 0.976 | [22] 0.973 | [23] 0.945 | [24] 0.981 | [25] 0.909 | [26] 0.985 | [27] 0.901 | [28] 1.03 | [29] 0.918 | [30] 0.971 | [31] 0.894 | [32] 0.915 | [33] 0.946 | [34] 0.974 | [35] 0.95 | [36] 1.04 | [37] 0.944 | [38] 0.963 | [39] 0.938 | [40] 0.968 | [41] 1.01 | [43] 0.962 | [44] 0.928 | [45] 0.954 | [46] 0.968 | [47] 0.956 | [48] 0.965 | [49] 0.969 | [50] 0.941 | [51] 0.968 | [52] 0.989 | [53] 0.96 | [54] 0.967 | [55] 0.953 | [56] 0.963 | [57] 0.959 | [58] 0.959 | [59] 1.02 | [60] 0.953 | [61] 0.969 | [62] 0.939 | [63] 0.935 | [64] 0.926 | [65] 0.969 | [66] 0.905 | [67] 0.972 | [68] 0.954 | [69] 0.952 | [70] 0.946 | [71] 0.964

Cc1ccc(C)n1-c1ccc(/C=C2/C(=O)Nc3ccccc32)cc1
active: [26] 0.662 | [42] 0.837 | [66] 0.855
inactive: [1] 0.957 | [2] 0.973 | [3] 0.975 | [4] 0.972 | [5] 0.962 | [6] 0.971 | [7] 0.964 | [8] 0.979 | [9] 0.968 | [10] 0.974 | [11] 0.91 | [12] 0.986 | [13] 0.983 | [14] 0.968 | [15] 0.931 | [16] 0.903 | [17] 0.932 | [18] 0.947 | [19] 0.957 | [20] 0.981 | [21] 0.948 | [22] 0.976 | [23] 0.945 | [24] 0.925 | [25] 0.839 | [27] 0.832 | [28] 0.907 | [29] 0.857 | [30] 0.97 | [31] 0.878 | [32] 0.973 | [33] 0.923 | [34] 0.972 | [35] 0.912 | [36] 0.794 | [37] 0.963 | [38] 0.887 | [39] 0.939 | [40] 0.979 | [41] 1.02 | [43] 0.926 | [44] 0.925 | [45] 0.916 | [46] 0.97 | [47] 0.932 | [48] 0.957 | [49] 0.976 | [50] 0.936 | [51] 0.975 | [52] 0.936 | [53] 0.974 | [54] 0.978 | [55] 0.947 | [56] 0.972 | [57] 0.9 | [58] 0.932 | [59] 0.942 | [60] 0.863 | [61] 0.977 | [62] 0.931 | [63] 0.92 | [64] 0.935 | [65] 0.977 | [67] 0.971 | [68] 0.968 | [69] 0.958 | [70] 0.959 | [71] 0.967

COc1cc(OC)c(/C=C2/C(=O)Nc3ccccc32)c(OC)c1
inactive: locus YAL013W, strain DEP1, hits give low values 1.01 | locus YAL040C, strain CLN3, hits give low values 0.983 | locus YCL061C, strain MRC1 (second series), hits give low values 1.01 | locus YDR150W, strain NUM1, hits give low values 1.01 | locus YDR363W, strain ESC2, hits give low values 0.984 | locus YER002W, strain NOP16, hits give low values 1.02 | locus YJR075W, strain HOC1, hits give low values 1.01 | locus YMR307W, strain GAS1, hits give low values 1.01 | locus YNL153C, strain GIM3, hits give low values 0.914 | locus YNL175C, strain NOP13, hits give low values 0.972 | locus YNL197C, strain WHI3, hits give low values 0.979 | locus YNL224C, strain SQS1, hits give low values 0.996 | locus YNL322C, strain KRE1, hits give low values 1 | locus YOR083W, strain WHI5 (second series), hits give low values 0.967
